ChEMBL document CHEMBL3433997, “St. Jude Leishmania screening dataset” (2016)

How the values were obtained:
Type in all cases: functional
[1] = molecular target: Solute carrier family 2, facilitated glucose transporter member 1 (Homo sapiens) (UniProt P11166); assay: ST_JUDE_LEISH: Cytotoxicity at 2uM final concentration against transgenic Leishmania Mexicana promastigotes LmGLUT1 that are glucose transport deficient and complemented with the human glucose transporter GLUT1. Activity is measured by DNA content using SYBR green in vitro
Solute carrier family 2, facilitated glucose transporter member 1 (Homo sapiens), sequence (P11166 whole entry): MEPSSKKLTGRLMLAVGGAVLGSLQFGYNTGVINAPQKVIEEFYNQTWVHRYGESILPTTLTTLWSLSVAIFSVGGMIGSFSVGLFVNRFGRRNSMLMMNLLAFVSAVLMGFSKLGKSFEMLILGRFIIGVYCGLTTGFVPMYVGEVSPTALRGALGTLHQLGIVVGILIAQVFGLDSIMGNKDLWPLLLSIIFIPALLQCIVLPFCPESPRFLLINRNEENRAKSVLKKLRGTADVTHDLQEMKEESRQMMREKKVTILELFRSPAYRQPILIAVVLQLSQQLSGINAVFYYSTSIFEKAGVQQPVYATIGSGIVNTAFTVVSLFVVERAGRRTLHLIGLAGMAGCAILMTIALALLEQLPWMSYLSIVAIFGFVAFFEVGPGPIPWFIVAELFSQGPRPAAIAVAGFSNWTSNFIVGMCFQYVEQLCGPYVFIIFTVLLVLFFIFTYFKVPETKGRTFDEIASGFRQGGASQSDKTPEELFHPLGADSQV

[2] = molecular target: Hexose transporter 1 (Plasmodium falciparum) (UniProt O97467); assay: ST_JUDE_LEISH: Cytotoxicity at 2uM final concentration against transgenic Leishmania Mexicana promastigotes LmPfHT that are glucose transport deficient and complemented with the Plasmodium falciparum hexose transporter. Activity is measured by DNA content using SYBR green in vitro
[3] = molecular target: Glucose transporter (Leishmania mexicana) (UniProt O61059); assay: ST_JUDE_LEISH: Cytotoxicity at 2uM final concentration against transgenic Leishmania Mexicana promastigotes LmGT2 that are glucose transport deficient and complemented with the L. Mexicana glucose transporter 2. Activity is measured by DNA content using SYBR green in vitro

Compound | inhibition [1] [%] | inhibition [2] [%] | inhibition [3] [%]
O=C(CCc1c[nH]cn1)Nc1cccc(-c2ccc(-c3nc4cc(F)ccc4[nH]3)cc2)c1 | 16.3 | 13.1 | 16.6
CCn1c(C2CCN(CCC3CCN(C(=O)/C=C/c4ccc(Cl)c(Cl)c4)CC3)CC2)nc2ccccc21 | 3.31 | 1.31 | 0.66
O=C(NCc1ccco1)c1ccc(S(=O)(=O)c2ccc(Cl)cc2)cc1 | 0.13 | 1.22 | 0.06
CSC1=NC(=Nc2ccccc2C)C2(CCC(C(C)(C)C)CC2)N1c1ccccc1Cl (stereo not drawn) | -1.03 | -3.95 | -2.88
COc1cc2nc(N3CCC(c4ccccc4)CC3)nc(NCc3ccc(=O)[nH]c3)c2cc1OC | 1.44 | 1.5 | 1.6
CCCCOc1ccc(C(O)C(CN2CCCCC2)c2ccccc2)cc1 (stereo not drawn) | 1.61 | 1.36 | 0.33
CC1(C)N=C(N)N=C(N)N1OCc1cc(Cl)c(CON2C(N)=NC(N)=NC2(C)C)cc1Cl | 0.92 | 1 | -2.89
CCN(CC)Cc1ccc2c(=O)cc(CCc3cccc(F)c3F)n(CC(=O)N(Cc3ccc(-c4ccc(C(F)(F)F)cc4)cc3)C(C)C)c2c1 | 1.44 | 2 | -0.21
Cc1[nH]c(C)c(-c2ccc(-c3ccc(Cl)cc3)cc2)c(=O)c1Cl | -0.9 | 0.3 | 1.13
O=C(NCCCCCN1CCC(c2c[nH]c3ccccc23)CC1)Nc1ccc(I)c(Cl)c1 | 7.04 | 4.76 | 5.92
COC(=O)c1cccc(CNCc2cccc(-c3ccc(-c4nc5ccccc5[nH]4)s3)c2)c1 | 0.25 | 2.5 | 1.96
CCN(CCCN1CCCCC1)c1cc(C)nc(Nc2ccc(C)c(Cl)c2)n1 | 3.02 | 2.33 | 1.16
CC(=O)Oc1c(C2CCN(CCCCNC(=O)c3ccc(-c4ccc(C#N)cc4)cc3)CC2)ccc2c1CCCC2 | 0.47 | 1.16 | 1.58
CC(C)(C)OC(=O)NCCc1cccc(-c2c[nH]c3ncc(-c4cccc(NS(C)(=O)=O)c4)cc23)c1 | -0.22 | -2.71 | 7.65
Cc1cc(NC(=O)NCCN2CCC(NS(=O)(=O)c3ccccc3F)CC2)c2ccccc2n1 | 1.57 | 2.12 | 0.24
CSc1ccc2ccccc2c1CNCCCCCCNCc1c(SC)ccc2ccccc12 | 1.24 | 0.13 | 1.41
CCOc1ccc(-c2nonc2NC(=O)c2ccc(OC)cc2)cc1OCC | -1.17 | 4.75 | -0.16
NC1CCCN(Cc2cccc(-c3ccc(-c4nc5ccccc5[nH]4)cc3)c2)C1 (stereo not drawn) | 7.18 | 5.94 | 8.63
FC(F)(F)c1cccc(Nc2nc(-c3ccccc3)nc3ncccc23)c1 | 3.41 | 2.83 | 3.04
COc1ccccc1OCCN(CC(O)COc1cccc2[nH]c3ccccc3c12)CC(O)COc1cccc2[nH]c3ccccc3c12 (stereo not drawn) | 3.01 | 2.43 | 2.35
Cc1cc(N[C@@H](Cc2ccccc2)C(=O)NCCCOC(C)C)nc(NCC2CCCCC2)n1 | 11.7 | 11.7 | 8.28
COc1ccc(CCNc2nc(N)c3cc(OC)c(OC)cc3n2)cc1 | 2.3 | 3.91 | 1.41
O=C(Nc1cccc(C(F)(F)F)c1)c1cccc(S(=O)(=O)NC2CCN(CC3CCCCC3)C2)c1 (stereo not drawn) | 0.18 | -0.46 | 2.99
c1ccc(-c2nc(NCCCn3ccnc3)cc(-c3ccncc3)n2)cc1 | 3.22 | 4.55 | 1.25

Compound | inhibition [1] [%] | inhibition [2] [%] | inhibition [3] [%]
CCN1C(=O)N(CCC(C)C)C2(CCN(Cc3ccc(OC)cc3O)CC2)C1=O | 5.4 | 3.01 | 3
COc1ccc2ncc(F)c([C@@H](O)CN3CCC(NCc4ccc5c(c4)NCCS5)CC3)c2n1 | 8.36 | 8.01 | -5.06
Cc1ccc2nc(N(CCCn3ccnc3)C(=O)C=Cc3cccs3)sc2c1 | 0.75 | 1.84 | -2.73
Oc1ccc(CCNCCCCCCNCCc2ccc(Br)cc2)cc1O | 3.51 | 2.35 | 0.85
N=C(/N=C(/NCCCCCCN/C(=N/C(=N)NCc1ccc(Cl)c(Cl)c1)N1CCCCC1)N1CCCCC1)NCc1ccc(Cl)c(Cl)c1 | 8.42 | 9.68 | 8.06
O=C1NC(c2ccccc2)C2(CCN(CC(O)COc3cccc4ncccc34)CC2)O1 (stereo not drawn) | 2.46 | 3.19 | 1.26
CC(CN1CCN(C)CC1)C(=O)Nc1ccc(-c2ccc(-c3nc4cc(F)ccc4[nH]3)cc2)cc1 (stereo not drawn) | 9.06 | 3.05 | 8.04
O=S(=O)(c1cccc(C(F)(F)F)c1)N1CCC(CO)(Cc2cccc(C(F)(F)F)c2)CC1 | 9.13 | 6.86 | 7.55
Cc1cc(N[C@@H](Cc2ccccc2)C(=O)NCc2cccc(F)c2)nc(NCCc2ccccc2)n1 | 5.82 | 4.21 | 2.48
O=C(C=Cc1ccc(Cl)c(Cl)c1)NCCCCCN1CCCC(CCCNS(=O)(=O)c2cccc3cccnc23)C1 (stereo not drawn) | 5.85 | 5.36 | -0.71
CN(CC(=O)Nc1ccc(F)c(F)c1F)c1ncnc2sc(-c3ccccc3)cc12 | 3.92 | 4.09 | 2.74
O=C(Nc1cccc(Cl)c1N1CCOCC1)C(Cl)(Cl)Cl | 1.32 | 0.42 | 1.03
Cc1cc(N2CCN(C)CC2)nc2ccc(NC(=O)c3cccc(N(C)C)c3)cc12 | 7.09 | 7.99 | 10.2
CC[C@H](NC(=O)c1ccc(NC(=O)OC(C)(C)C)cc1)C(=O)N[C@@H](CO)C(=O)NCCCCc1ccccc1 | 1.96 | 1.3 | -0.11
O=S(=O)(NCCN1CCCC1)c1ccc(-c2ccc(CNCc3ccsc3)cc2)s1 | 10.5 | 7.66 | 4.76
c1csc(-c2ccc3c(c2)CC(NCc2c[nH]c4cnccc24)C3)c1 (stereo not drawn) | 4.86 | 5.34 | 5.84
CCCC(=O)NC(NC(=S)Nc1ccc([N+](=O)[O-])cc1)C(Cl)(Cl)Cl (stereo not drawn) | -1.2 | -0.54 | -0.01
CC(C)CCN1CCCN(Cc2ccc(C(=O)NCc3ccc(Cl)cc3)cc2)CC1 | 2.09 | 0.59 | -0.7
Cc1nc(C)c(-c2ccc(Oc3ccc(Cl)c(Cl)c3)cc2)c(O)c1Br | 0.19 | 0.11 | 0.06
CC(Cc1ccc(NC(=O)c2ccc(CNCCCCc3ccccc3)cc2)cc1)NCCc1cccc(Cl)c1 (stereo not drawn) | 106 | 102 | 105
Cc1ccccc1C1CCN(C2CCC(NC(=O)/C=C/c3cc(F)ccc3F)CC2)CC1 (stereo not drawn) | 1.51 | 2.73 | 3.64
COc1ccc2nccc(N3CCC(NCCNCc4cc5c(cn4)OCCO5)C3)c2n1 (stereo not drawn) | 2.14 | 2.64 | 3.54
CC(O)c1cccc(-c2ccc(Nc3ccnc4cc(-c5nccs5)ccc34)cc2)c1 (stereo not drawn) | 4.55 | 4.09 | 4.15
O=C(/C=C/c1ccc([N+](=O)[O-])cc1)N1CCC(NS(=O)(=O)c2ccc(F)cc2)CC1 | 6 | 3.96 | 7.08

Compound | inhibition [1] [%] | inhibition [2] [%] | inhibition [3] [%]
CC(C)CNCc1cccc(-c2cccc(CNC3CCN(Cc4ccccc4)CC3)c2)c1 | 1.93 | 2.58 | 1.83
COc1ccc(-c2cnn3ccc(Nc4cc(OC)c(OC)c(OC)c4)nc23)cc1OC | 17.3 | 11.4 | 9.46
Cn1c(N)c(N=O)c(=O)[nH]c1=O | 1.53 | 0.51 | 1.58
COc1ccc(Br)cc1C1Nc2ccc3ccccc3c2C2=C1C(=O)CC(c1ccccc1)C2 (stereo not drawn) | 1.86 | 2.25 | 3.67
COc1ccc(S(=O)(=O)NC2CCN(c3ccc(C(F)(F)F)cc3NC(=O)OCC(C)C)CC2)cc1 | 0.36 | 1.75 | 2.43
CCC[C@@H]([C@@H](CC1CCCCC1)C(=O)N[C@H](C(=O)Nc1nccs1)[C@H](C)O)N(O)C=O | 1.07 | 1.35 | 2.03
CCN(CC)CCn1c2ccccc2c2ccc(C(=O)Nc3ccc4sc(C)nc4c3)cc21 | 13.2 | 11.9 | 8.05
O=C(Nc1cccc(CN2CCCN(Cc3cccnc3)CC2)c1)c1ccc(Cl)c(Cl)c1 | 5.01 | 4.16 | 5.38
CCc1ccc(OCc2ccccc2C(=O)Nc2ccc3nc(C)cc(N)c3c2)cc1 | 2.1 | 2.87 | 1.97
CCCN1CCN(CCNc2c3ccccc3nc3ccccc23)CC1 | 96.4 | 97.2 | 94.2
Cc1cc2ncn(-c3nccc(NCc4cccnc4)n3)c2cc1C | 4.32 | 4.68 | 2.17
c1ccc(-c2cc3cccc(-c4nc5cnccc5[nH]4)c3o2)cc1 | 10.8 | 11.5 | 10.6
COc1ccc2nccc([C@@H](O)CN3CCC(NCc4cc5cc([N+](=O)[O-])ccc5[nH]4)CC3)c2c1 | 8.79 | 6.38 | 4.29
CCC(=O)Nc1ccc(C(O)CN2CCC3(C=Cc4ccccc4O3)CC2)cc1 (stereo not drawn) | 3.61 | 2.65 | 1.63
O=C(Nc1ccc(F)c(C(F)(F)F)c1)N[C@H]1CCN(CCCCCNC(=O)C2CC2c2ccc(Cl)c(Cl)c2)C1 (stereo partly drawn) | -0.22 | -0.44 | -2.52
CO/C(=C\C=C\c1cc2cc(Cl)c(Cl)cc2[nH]1)C(=O)NCCCN1CCCC[C@H]1C | 3.27 | 2.98 | 1.43
CCCN(CCC)C(=O)c1cc(C(=O)N[C@@H](Cc2ccccc2)[C@H](O)CNC(C)(C)c2cccc(C(F)(F)F)c2)cc(N2CCCCS2(=O)=O)c1 | -1.43 | 4.18 | -1.54
CCN(CCNC(=O)Cn1c(C)cc2cc([N+](=O)[O-])ccc21)c1cccc(C)c1 | 6.46 | 6.77 | 6.91
O=C(Nc1ccc(CCNCCCc2ccccc2)cc1)Nc1ccc(Cl)c(Cl)c1 | -0.55 | -0.63 | -1.86
O=S(=O)(NCCN1CCCC1)c1ccc(-c2ccc(CN3Cc4ccccc4C3)cc2)s1 | -0.63 | -0.5 | -2.59
COc1ccc(CNCCc2cccs2)cc1-c1cccc(S(=O)(=O)NCCN2CCCC2)c1 | 2.17 | 2.94 | 0.9
COc1ccc(-c2cncc3ccc(C(=O)NCc4ccncc4)nc23)cc1 | 6.53 | 4.27 | 2.69
O=C(Nc1ccc(-c2nc3ccccc3[nH]2)cc1)c1cccc([N+](=O)[O-])c1 | 1.01 | -1.86 | -1.09
